Measured values as given in article PMC12820563, “FoxP3 forms a head-to-head dimer in vivo and stabilizes its multimerization on adjacent microsatellites”.
In all, about 16,000 sequences were measured (“rpm ratio (pull-down/input)”: median about 0.5, highest 2% from about 5.5 on). For the sample, the highest values were picked, then their nearest neighbours and some sequences at random.

target: T1, MBP-FoxP3dN (Mus musculus, UniProt Q99JB6 188-423); experiment: PD-seq (MBP pull-down with sequencing); 20 mM Tris-HCl pH 7.5, 100 mM NaCl, 1.5 mM MgCl2, 0.4 uM protein, 0.1 uM dsDNA library, 30 min, room temperature, amylose pull-down; high values mean tight binding; conditions: protein: recombinant; tags: His6-MBP; chain copies: 2; dsDNA, one strand shown
T1 sequence: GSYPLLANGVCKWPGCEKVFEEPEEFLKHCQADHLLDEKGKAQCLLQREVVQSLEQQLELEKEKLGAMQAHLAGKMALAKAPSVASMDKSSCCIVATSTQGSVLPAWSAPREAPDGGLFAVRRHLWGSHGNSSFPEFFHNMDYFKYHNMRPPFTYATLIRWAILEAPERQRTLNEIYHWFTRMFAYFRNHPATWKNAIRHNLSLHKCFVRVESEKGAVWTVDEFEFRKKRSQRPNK
Summary of the method: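 Amylose resin was used to capture complexes formed during 30 min at room temperature in Tris pH 7.5 buffer with NaCl and MgCl2 between 0.4 µM His6-MBP-tagged mouse FoxP3 or FoxP1 fragment lacking the N-terminus, expressed in E. coli, and 0.1 µM Klenow-filled double-stranded degenerate DNA library. After three washes, the DNA was released with proteinase K, barcoded by PCR and sequenced on Illumina. Binding is pooled-replicate reads-per-million enrichment, pull-down over input.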

| Sequence | binding signal |
| --- | --- |
| GATGATTGTTCTCCCAGCTGATGAATTATATTTGTCGAGTAAACAAATTTTCCTAATCTTTCTGTTCAAGCGCCATCTAC | 5.66 RPM ratio (pull-down/input) |
| GATGATTGTTCTCCCAGCTGATGAATTGGTGCATTCGAGTAAACAAATTTTCCTAATCTTTCTGTTCAAGCGCCATCTAC | 6.97 RPM ratio (pull-down/input) |
| GATGATTGTTCTCCCAGCTGATGAATTGGGCATCTCGAGTAAACAAATTTTCCTAATCTTTCTGTTCAAGCGCCATCTAC | 6.41 RPM ratio (pull-down/input) |
| GATGATTGTTCTCCCAGCTGATGAATTATTGGAGTCGAGTAAACAAATTTTCCTAATCTTTCTGTTCAAGCGCCATCTAC | 0.296 RPM ratio (pull-down/input) |
| GATGATTGTTCTCCCAGCTGATGAATTTGGTGCTTCGAGTAAACAAATTTTCCTAATCTTTCTGTTCAAGCGCCATCTAC | 1.59 RPM ratio (pull-down/input) |
| GATGATTGTTCTCCCAGCTGATGAATTGTTGTTATCGAGTAAACAAATTTTCCTAATCTTTCTGTTCAAGCGCCATCTAC | 6.7 RPM ratio (pull-down/input) |
| GATGATTGTTCTCCCAGCTGATGAATTCCTCGTATCGAGTAAACAAATTTTCCTAATCTTTCTGTTCAAGCGCCATCTAC | 0.403 RPM ratio (pull-down/input) |
| GATGATTGTTCTCCCAGCTGATGAATTTGGTGTGTCGAGTAAACAAATTTTCCTAATCTTTCTGTTCAAGCGCCATCTAC | 3.91 RPM ratio (pull-down/input) |
| GATGATTGTTCTCCCAGCTGATGAATTTGTTGCGTCGAGTAAACAAATTTTCCTAATCTTTCTGTTCAAGCGCCATCTAC | 6.75 RPM ratio (pull-down/input) |
| GATGATTGTTCTCCCAGCTGATGAATTGCAGAGTTCGAGTAAACAAATTTTCCTAATCTTTCTGTTCAAGCGCCATCTAC | 0.781 RPM ratio (pull-down/input) |
| GATGATTGTTCTCCCAGCTGATGAATTGACGTAGTCGAGTAAACAAATTTTCCTAATCTTTCTGTTCAAGCGCCATCTAC | 0.381 RPM ratio (pull-down/input) |
| GATGATTGTTCTCCCAGCTGATGAATTTGTTTCCTCGAGTAAACAAATTTTCCTAATCTTTCTGTTCAAGCGCCATCTAC | 5.92 RPM ratio (pull-down/input) |
| GATGATTGTTCTCCCAGCTGATGAATTCTTGTGTTCGAGTAAACAAATTTTCCTAATCTTTCTGTTCAAGCGCCATCTAC | 0.821 RPM ratio (pull-down/input) |
| GATGATTGTTCTCCCAGCTGATGAATTAGGAGGGTCGAGTAAACAAATTTTCCTAATCTTTCTGTTCAAGCGCCATCTAC | 0.318 RPM ratio (pull-down/input) |
| GATGATTGTTCTCCCAGCTGATGAATTTGCCTCCTCGAGTAAACAAATTTTCCTAATCTTTCTGTTCAAGCGCCATCTAC | 2.37 RPM ratio (pull-down/input) |
| GATGATTGTTCTCCCAGCTGATGAATTCGCATTCTCGAGTAAACAAATTTTCCTAATCTTTCTGTTCAAGCGCCATCTAC | 4.89 RPM ratio (pull-down/input) |
| GATGATTGTTCTCCCAGCTGATGAATTCGCGCATTCGAGTAAACAAATTTTCCTAATCTTTCTGTTCAAGCGCCATCTAC | 7.06 RPM ratio (pull-down/input) |
| GATGATTGTTCTCCCAGCTGATGAATTATTTGTCTCGAGTAAACAAATTTTCCTAATCTTTCTGTTCAAGCGCCATCTAC | 2.46 RPM ratio (pull-down/input) |

| Sequence | binding signal |
| --- | --- |
| GATGATTGTTCTCCCAGCTGATGAATTTTTTTGTTCGAGTAAACAAATTTTCCTAATCTTTCTGTTCAAGCGCCATCTAC | 0.472 RPM ratio (pull-down/input) |
| GATGATTGTTCTCCCAGCTGATGAATTAGGTGGCTCGAGTAAACAAATTTTCCTAATCTTTCTGTTCAAGCGCCATCTAC | 0.625 RPM ratio (pull-down/input) |
| GATGATTGTTCTCCCAGCTGATGAATTGCTATTTTCGAGTAAACAAATTTTCCTAATCTTTCTGTTCAAGCGCCATCTAC | 1.47 RPM ratio (pull-down/input) |
| GATGATTGTTCTCCCAGCTGATGAATTTTATTTCTCGAGTAAACAAATTTTCCTAATCTTTCTGTTCAAGCGCCATCTAC | 1.53 RPM ratio (pull-down/input) |
| GATGATTGTTCTCCCAGCTGATGAATTGCGTTTTTCGAGTAAACAAATTTTCCTAATCTTTCTGTTCAAGCGCCATCTAC | 2.11 RPM ratio (pull-down/input) |
| GATGATTGTTCTCCCAGCTGATGAATTAGCTGATTCGAGTAAACAAATTTTCCTAATCTTTCTGTTCAAGCGCCATCTAC | 1.17 RPM ratio (pull-down/input) |
| GATGATTGTTCTCCCAGCTGATGAATTATGTTTCTCGAGTAAACAAATTTTCCTAATCTTTCTGTTCAAGCGCCATCTAC | 4.18 RPM ratio (pull-down/input) |
| GATGATTGTTCTCCCAGCTGATGAATTTGCCTCTTCGAGTAAACAAATTTTCCTAATCTTTCTGTTCAAGCGCCATCTAC | 2.52 RPM ratio (pull-down/input) |
| GATGATTGTTCTCCCAGCTGATGAATTTCTAATTTCGAGTAAACAAATTTTCCTAATCTTTCTGTTCAAGCGCCATCTAC | 0.301 RPM ratio (pull-down/input) |
| GATGATTGTTCTCCCAGCTGATGAATTTTATGTGTCGAGTAAACAAATTTTCCTAATCTTTCTGTTCAAGCGCCATCTAC | 2.49 RPM ratio (pull-down/input) |
| GATGATTGTTCTCCCAGCTGATGAATTCCCGCATTCGAGTAAACAAATTTTCCTAATCTTTCTGTTCAAGCGCCATCTAC | 5.9 RPM ratio (pull-down/input) |
| GATGATTGTTCTCCCAGCTGATGAATTGTTCTTGTCGAGTAAACAAATTTTCCTAATCTTTCTGTTCAAGCGCCATCTAC | 0.412 RPM ratio (pull-down/input) |
| GATGATTGTTCTCCCAGCTGATGAATTGTTTTCTTCGAGTAAACAAATTTTCCTAATCTTTCTGTTCAAGCGCCATCTAC | 4.15 RPM ratio (pull-down/input) |
| GATGATTGTTCTCCCAGCTGATGAATTGTTTTGCTCGAGTAAACAAATTTTCCTAATCTTTCTGTTCAAGCGCCATCTAC | 3.65 RPM ratio (pull-down/input) |
| GATGATTGTTCTCCCAGCTGATGAATTGTAGCCATCGAGTAAACAAATTTTCCTAATCTTTCTGTTCAAGCGCCATCTAC | 1.99 RPM ratio (pull-down/input) |
| GATGATTGTTCTCCCAGCTGATGAATTTAATCAATCGAGTAAACAAATTTTCCTAATCTTTCTGTTCAAGCGCCATCTAC | 0.269 RPM ratio (pull-down/input) |
| GATGATTGTTCTCCCAGCTGATGAATTAGGACGCTCGAGTAAACAAATTTTCCTAATCTTTCTGTTCAAGCGCCATCTAC | 0.484 RPM ratio (pull-down/input) |
